Measured values from PubChem BioAssay (NCATS).
Inconclusive results are not listed. The source made the active and inactive calls. Calls follow the shape of the dose curve; as a rule, active = well fitted cell-killing curve with a large enough effect; inconclusive = small, poorly fitted or top-dose-only effect, or effect the other way; inactive = no such curve, though single readings can be large or run the other way.

Assay: Quantitative High-Throughput drug screen in 47 multiple myeloma cell lines against the NCATS MIPE library collection: Karpas25_ECACC cell viability assay (AID 1918968; also: nearly all actives have a fitted effect of over 35% in size)
Conditions: Karpas25 myeloma viability, CellTiter-Glo ATP, 48 h; series mostly up to 45.8 µM
How it was run: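 Myeloma cells (500 per well) were exposed to MIPE 4.0 compounds by pin transfer and incubated 48 hours at 37C, 5% CO2. Viability was read as ATP by CellTiter-Glo luminescence, normalised to DMSO (100%) and media-only (0%) wells.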
Potency is read from the fitted curve at half-maximal effect.

Structure (SMILES)	Potency
CC(C)N(CCNC(=O)CN1CCCC1=O)C(C)C	inactive
CC[C@@]1(O)C(=O)OCc2c1cc1n(c2=O)Cc2cc3ccccc3nc2-1	0.0833 µM (active)
COc1ccc2c(c[n+](C)c3c4cc5c(cc4ccc23)OCO5)c1OC	7.43 µM (active)
O=S(=O)(CC1CS1)c1ccc(Oc2ccccc2)cc1 (stereo not drawn)	16.6 µM (active)
C[C@@H]1[C@H](O)[C@@H](C)C=CC=CCCC=CC=CC=CC=C[C@H](O[C@H]2O[C@@H](C)[C@H](O)[C@@H](N)[C@@H]2O)CC2O[C@](O)(C[C@@H](O)[C@H](O)CC[C@@H](O)C[C@@H](O)C[C@@H](O)CC(=O)O[C@H]1C)C[C@H](O)[C@H]2C(=O)O	inactive
CO[C@H]1CCC(O[C@H]2C[C@H]([C@]3(C)CC[C@]4(C[C@H](O)[C@@H](C)[C@@H]([C@@H](C)C=C(C)C(=O)[C@H](C)C[C@H](C)C(=O)O)O4)O3)O[C@]3(O[C@@H]([C@H]4O[C@@](O)(CO)[C@H](C)C[C@H]4C)C[C@H]3C)[C@H]2C)O[C@H]1C (stereo partly drawn)	1.48 µM (active)
CCOP(=O)(OCC)C(C)NC(=O)N(CCCl)N=O (stereo not drawn)	inactive
COc1ccc2c(c1)CN(C)CC2c1ccc(Cl)c(Cl)c1 (stereo not drawn)	0.209 µM (active)
CCNC(=O)C[C@@H]1N=C(c2ccc(Cl)cc2)c2cc(OC)ccc2-n2c(C)nnc21	2.09 µM (active)
O=S(=O)(F)Cc1ccccc1	2.64 µM (active)
Cc1c(C(=O)Nc2cccc(C(F)(F)F)c2)cc(-c2ccccc2)n1CCCN1CCOCC1	11.8 µM (active)
C[C@H]([C@H](O)CCC(C)(C)O)[C@H]1CC[C@@]2(O)C3=CC(=O)[C@@H]4C[C@@H](O)[C@@H](O)C[C@]4(C)[C@@H]3CC[C@]12C	inactive
CC(=CCCC1=CCC(C2=CC(=O)OC2O)OC1O)CCC1=C(C)CCCC1(C)C (stereo not drawn)	inactive
CCCN1CCO[C@@H]2c3cc(O)ccc3OC[C@@H]21	inactive
COc1ccc2c(c1)[C@]13CCCCC1C(C2)N(C)CC3 (stereo partly drawn)	inactive
CCN(CC)C(=O)c1ccc(C2=CC3(CCNCC3)Oc3cccc(O)c32)cc1	inactive
C[C@@H]1CC[C@H]2[C@@H](C)C(=O)O[C@@H]3O[C@@]4(C)CC[C@H]1[C@]32OO4	0.469 µM (active)
O=c1[nH]c2ccccc2n1C1CCN(Cc2ccc(-c3[nH]c4cc5ncnc5cc4nc3-c3ccccc3)cc2)CC1	8.33 µM (active)
CC(C)N[C@@H]1CCn2c(=O)[nH]c3cccc(c32)[C@@H]1O	0.187 µM (active)
c1ccc2c(CN3CCNCC3)cccc2c1	inactive
CC(=O)N(C)c1cccc(-c2ccnc3c(C(=O)c4cccs4)cnn23)c1	inactive
CN(C)NC(=O)CCC(=O)O	inactive
C[C@@]12OC(=O)[C@]1([C@@H](O)[C@@H]1C=CCCC1)NC(=O)[C@H]2CCCl	0.001 µM (active)
COc1cc([C@@H]2c3cc4c(cc3[C@@H](O)C3COC(=O)C32)OCO4)cc(OC)c1O (stereo partly drawn)	0.059 µM (active)
CC1(N2CCC(n3c([C@@H]4CCCNC4)nc4ccccc43)CC2)CCCCCCC1	18.7 µM (active)
CSCC[C@@H](NC(=O)[C@@H](Cc1ccccc1)NC(=O)CNC(=O)CNC(=O)[C@@H](N)Cc1ccc(O)cc1)C(=O)O	inactive
C[C@@H]1O[C@@H](O[C@@H]2C=C3CC[C@@H]4[C@@H](CC[C@]5(C)[C@H](c6ccc(=O)oc6)CC[C@@]45O)[C@@]3(C)CC2)[C@H](O)[C@H](O)[C@H]1O	0.0235 µM (active)
O=C(Nc1ccncc1)C(=O)c1cn(Cc2ccc(Cl)cc2)c2ccccc12	0.0469 µM (active)
C#C[C@]1(O)C=C[C@@H]2[C@@H]3CCC4=CC(=O)CC[C@@H]4[C@H]3CC[C@@]21CC	inactive
CC=C(C)C(=O)N[C@@H](c1ccccc1)[C@@H](O)C(=O)O[C@H]1C[C@@]2(O)[C@@H](OC(=O)c3ccccc3)[C@@H]3[C@]4(OC(C)=O)CO[C@@H]4C[C@H](O)[C@@]3(C)C(=O)[C@H](OC(C)=O)C(=C1C)C2(C)C	inactive

Assay: Quantitative High-Throughput drug screen in 47 multiple myeloma cell lines against the NCATS MIPE library collection: KMS27_JCRB cell viability assay (AID 1918970); also: nearly all actives have a fitted effect of over 30% in size
Conditions: KMS27 myeloma cells, CellTiter-Glo ATP viability, 48 h; series mostly up to 45.8 µM
How it was run: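 KMS27_JCRB myeloma cells, 500 per well, exposed 48 h at 37 C, 5% CO2 to MIPE 4.0 compounds. Viability from ATP by CellTiter-Glo luminescence, normalized to DMSO (100%) and medium-only (0%) wells.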

Structure (SMILES)	Potency
CC[C@@]1(O)C(=O)OCc2c1cc1n(c2=O)Cc2cc3ccccc3nc2-1	0.0166 µM (active)
CCOC(=O)c1c(C(C#N)=CN)c2ccc(Cl)c(Cl)c2n1C	inactive
COc1ccc2c(c[n+](C)c3c4cc5c(cc4ccc23)OCO5)c1OC	6.62 µM (active)
C[C@@H]1[C@H](O)[C@@H](C)C=CC=CCCC=CC=CC=CC=C[C@H](O[C@H]2O[C@@H](C)[C@H](O)[C@@H](N)[C@@H]2O)CC2O[C@](O)(C[C@@H](O)[C@H](O)CC[C@@H](O)C[C@@H](O)C[C@@H](O)CC(=O)O[C@H]1C)C[C@H](O)[C@H]2C(=O)O	inactive
CCOP(=O)(OCC)C(C)NC(=O)N(CCCl)N=O (stereo not drawn)	inactive
C[C@]12CCC(=O)C(O)=C1CC[C@@H]1[C@H]3CCC(=O)[C@@]3(C)CC[C@@H]12	inactive
COc1ccc2c(c1)CN(C)CC2c1ccc(Cl)c(Cl)c1 (stereo not drawn)	16.6 µM (active)
CCNC(=O)C[C@@H]1N=C(c2ccc(Cl)cc2)c2cc(OC)ccc2-n2c(C)nnc21	0.469 µM (active)
Cc1c(C(=O)Nc2cccc(C(F)(F)F)c2)cc(-c2ccccc2)n1CCCN1CCOCC1	18.7 µM (active)
CN(C)[C@@H]1C(=O)C(C(N)=O)=C(O)[C@@]2(O)C(=O)C3=C(O)c4c(O)cccc4[C@@](C)(O)[C@H]3[C@H](O)[C@@H]12	inactive
C[C@H]([C@H](O)CCC(C)(C)O)[C@H]1CC[C@@]2(O)C3=CC(=O)[C@@H]4C[C@@H](O)[C@@H](O)C[C@]4(C)[C@@H]3CC[C@]12C	inactive
CC(=CCCC1=CCC(C2=CC(=O)OC2O)OC1O)CCC1=C(C)CCCC1(C)C (stereo not drawn)	inactive
CCCN1CCO[C@@H]2c3cc(O)ccc3OC[C@@H]21	inactive
COc1ccc2c(c1)[C@]13CCCCC1C(C2)N(C)CC3 (stereo partly drawn)	inactive
C[C@@H]1CC[C@H]2[C@@H](C)C(=O)O[C@@H]3O[C@@]4(C)CC[C@H]1[C@]32OO4	inactive
O=c1[nH]c2ccccc2n1C1CCN(Cc2ccc(-c3[nH]c4cc5ncnc5cc4nc3-c3ccccc3)cc2)CC1	18.7 µM (active)
CC(C)N[C@@H]1CCn2c(=O)[nH]c3cccc(c32)[C@@H]1O	0.833 µM (active)
c1ccc2c(CN3CCNCC3)cccc2c1	inactive
CC(=O)N(C)c1cccc(-c2ccnc3c(C(=O)c4cccs4)cnn23)c1	20.9 µM (active)
CN(C)NC(=O)CCC(=O)O	inactive
C[C@@]12OC(=O)[C@]1([C@@H](O)[C@@H]1C=CCCC1)NC(=O)[C@H]2CCCl	0.0187 µM (active)
COc1cc([C@@H]2c3cc4c(cc3[C@@H](O)C3COC(=O)C32)OCO4)cc(OC)c1O (stereo partly drawn)	0.0148 µM (active)
CC1(N2CCC(n3c([C@@H]4CCCNC4)nc4ccccc43)CC2)CCCCCCC1	14.8 µM (active)
CSCC[C@@H](NC(=O)[C@@H](Cc1ccccc1)NC(=O)CNC(=O)CNC(=O)[C@@H](N)Cc1ccc(O)cc1)C(=O)O	inactive
C[C@@H]1O[C@@H](O[C@@H]2C=C3CC[C@@H]4[C@@H](CC[C@]5(C)[C@H](c6ccc(=O)oc6)CC[C@@]45O)[C@@]3(C)CC2)[C@H](O)[C@H](O)[C@H]1O	0.0083 µM (active)
O=C(Nc1ccncc1)C(=O)c1cn(Cc2ccc(Cl)cc2)c2ccccc12	0.0209 µM (active)
COc1ccc(CC2NCCc3cc(OC)c(OC)cc32)cc1OC (stereo not drawn)	inactive
CC=C(C)C(=O)N[C@@H](c1ccccc1)[C@@H](O)C(=O)O[C@H]1C[C@@]2(O)[C@@H](OC(=O)c3ccccc3)[C@@H]3[C@]4(OC(C)=O)CO[C@@H]4C[C@H](O)[C@@]3(C)C(=O)[C@H](OC(C)=O)C(=C1C)C2(C)C	0.0012 µM (active)
